# Source: PMC7862700, “An all-to-all approach to the identification of sequence-specific readers for epigenetic DNA modifications on cytosine”
# Assays:
# Test in all cases: DAPPL (digital affinity profiling via proximity ligation, sequencing); 10 mM Tris-HCl pH 7.5, 50 mM NaCl, 1 mM DTT, 4% glycerol, room temperature, 30 min; GST-TFs on glutathione beads, 16-mer random dsDNA library, 0.1% formaldehyde crosslink after washing; high values mean tight binding
# FLI1 = target: T1, FLI1 (Homo sapiens, UniProt Q01543 1-452); conditions: protein: recombinant; tags: N-terminal GST; dsDNA, one strand shown
# T1 sequence: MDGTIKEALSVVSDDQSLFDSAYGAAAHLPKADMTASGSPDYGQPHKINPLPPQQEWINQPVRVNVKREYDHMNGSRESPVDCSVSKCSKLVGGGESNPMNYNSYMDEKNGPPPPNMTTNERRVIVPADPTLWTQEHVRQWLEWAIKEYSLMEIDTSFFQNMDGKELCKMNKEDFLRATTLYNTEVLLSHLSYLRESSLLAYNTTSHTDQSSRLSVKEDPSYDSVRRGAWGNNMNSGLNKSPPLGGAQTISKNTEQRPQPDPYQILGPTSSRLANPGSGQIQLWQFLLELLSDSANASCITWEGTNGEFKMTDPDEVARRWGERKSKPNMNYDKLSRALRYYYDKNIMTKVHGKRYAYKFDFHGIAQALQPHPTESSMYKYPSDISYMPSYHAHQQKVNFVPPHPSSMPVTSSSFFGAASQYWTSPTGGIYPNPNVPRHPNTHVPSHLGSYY
# Outline: (§1)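 Pools of DNA-barcoded human transcription factors, expressed in yeast as GST fusions on glutathione beads and combined with a tag-only sample, were incubated with 200 nmole of a 16-mer random double-stranded DNA library. Incubation took 30 min at room temperature in Tris/NaCl/DTT/glycerol buffer and was followed by washing, 0.1% formaldehyde crosslinking, proximity ligation (BsaI/T4 ligase, 1 h, 37 °C), PCR amplification and sequencing on an Illumina NextSeq500. Binding signal is the ratio of a hexamer's read frequency for a factor to its frequency for the tag-only sample.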
# ELK1 = target: T2, ELK1 (Homo sapiens, UniProt P19419 1-428); conditions: protein: recombinant; tags: N-terminal GST; dsDNA, one strand shown
# T2 sequence: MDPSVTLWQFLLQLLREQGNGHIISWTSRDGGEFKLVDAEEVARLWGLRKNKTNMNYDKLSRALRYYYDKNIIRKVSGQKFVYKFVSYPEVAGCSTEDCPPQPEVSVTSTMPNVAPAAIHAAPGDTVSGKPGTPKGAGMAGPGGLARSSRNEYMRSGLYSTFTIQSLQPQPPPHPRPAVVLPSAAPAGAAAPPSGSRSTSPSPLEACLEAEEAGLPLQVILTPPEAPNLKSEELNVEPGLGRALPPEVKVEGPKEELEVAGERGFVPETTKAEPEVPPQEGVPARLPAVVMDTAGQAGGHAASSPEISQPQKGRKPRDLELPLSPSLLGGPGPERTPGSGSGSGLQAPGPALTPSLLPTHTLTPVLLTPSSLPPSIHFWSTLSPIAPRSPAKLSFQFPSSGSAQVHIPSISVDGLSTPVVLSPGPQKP
# Outline: as §1
# GABPA = target: T3, GABPA (Homo sapiens, UniProt Q06546 1-454); conditions: protein: recombinant; tags: N-terminal GST; dsDNA, one strand shown
# T3 sequence: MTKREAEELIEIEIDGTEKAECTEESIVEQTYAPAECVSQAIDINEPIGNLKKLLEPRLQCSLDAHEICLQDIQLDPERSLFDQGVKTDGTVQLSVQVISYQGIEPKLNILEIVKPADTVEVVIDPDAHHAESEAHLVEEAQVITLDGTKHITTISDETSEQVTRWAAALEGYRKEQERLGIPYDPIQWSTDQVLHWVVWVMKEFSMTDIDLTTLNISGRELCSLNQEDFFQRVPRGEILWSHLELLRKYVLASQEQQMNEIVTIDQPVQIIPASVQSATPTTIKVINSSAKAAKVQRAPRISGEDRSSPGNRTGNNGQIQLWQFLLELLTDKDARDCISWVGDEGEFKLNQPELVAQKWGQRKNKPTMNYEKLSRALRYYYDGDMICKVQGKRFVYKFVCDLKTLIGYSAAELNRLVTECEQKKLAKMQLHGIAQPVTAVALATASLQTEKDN
# Outline: as §1
# ERG = target: T4, ERG (Homo sapiens, UniProt P11308 1-479); conditions: protein: recombinant; tags: N-terminal GST; dsDNA, one strand shown
# T4 sequence: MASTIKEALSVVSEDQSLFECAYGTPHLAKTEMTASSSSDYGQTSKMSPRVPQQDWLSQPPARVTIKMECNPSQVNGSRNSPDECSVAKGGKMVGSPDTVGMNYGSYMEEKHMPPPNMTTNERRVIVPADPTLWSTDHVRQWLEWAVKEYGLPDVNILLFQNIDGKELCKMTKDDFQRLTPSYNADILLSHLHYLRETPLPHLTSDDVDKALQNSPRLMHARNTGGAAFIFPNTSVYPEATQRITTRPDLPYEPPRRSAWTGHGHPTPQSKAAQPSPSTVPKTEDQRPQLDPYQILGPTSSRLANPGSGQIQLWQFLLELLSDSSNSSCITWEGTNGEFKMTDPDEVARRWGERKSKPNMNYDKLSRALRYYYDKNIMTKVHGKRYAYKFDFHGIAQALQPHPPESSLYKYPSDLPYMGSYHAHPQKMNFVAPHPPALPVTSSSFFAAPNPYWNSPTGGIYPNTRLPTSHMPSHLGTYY
# Outline: as §1
# ELF1 = ELF1 (Homo sapiens, UniProt P32519 1-619); conditions: protein: recombinant; tags: N-terminal GST; dsDNA, one strand shown
# Outline: as §1
# EHF = target: T5, EHF (Homo sapiens, UniProt Q9NZC4 1-300); conditions: protein: recombinant; tags: N-terminal GST; dsDNA, one strand shown
# T5 sequence: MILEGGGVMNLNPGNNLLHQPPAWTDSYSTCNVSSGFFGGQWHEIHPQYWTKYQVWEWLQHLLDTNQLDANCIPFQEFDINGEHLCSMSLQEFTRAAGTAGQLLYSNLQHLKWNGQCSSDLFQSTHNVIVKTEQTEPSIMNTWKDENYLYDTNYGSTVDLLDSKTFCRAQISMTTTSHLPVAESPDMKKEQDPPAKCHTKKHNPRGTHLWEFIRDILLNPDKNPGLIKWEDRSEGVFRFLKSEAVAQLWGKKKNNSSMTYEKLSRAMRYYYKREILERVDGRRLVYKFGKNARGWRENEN
# Outline: as §1
# SPI1 = SPI1 (Homo sapiens, UniProt P17947 1-270); conditions: protein: recombinant; tags: N-terminal GST; dsDNA, one strand shown
# Outline: as §1
# SPIB = SPIB (Homo sapiens, UniProt Q01892 1-262); conditions: protein: recombinant; tags: N-terminal GST; dsDNA, one strand shown
# Outline: as §1
# ELK3 = target: T6, ELK3 (Homo sapiens, UniProt P41970 1-407); conditions: protein: recombinant; tags: N-terminal GST; dsDNA, one strand shown
# T6 sequence: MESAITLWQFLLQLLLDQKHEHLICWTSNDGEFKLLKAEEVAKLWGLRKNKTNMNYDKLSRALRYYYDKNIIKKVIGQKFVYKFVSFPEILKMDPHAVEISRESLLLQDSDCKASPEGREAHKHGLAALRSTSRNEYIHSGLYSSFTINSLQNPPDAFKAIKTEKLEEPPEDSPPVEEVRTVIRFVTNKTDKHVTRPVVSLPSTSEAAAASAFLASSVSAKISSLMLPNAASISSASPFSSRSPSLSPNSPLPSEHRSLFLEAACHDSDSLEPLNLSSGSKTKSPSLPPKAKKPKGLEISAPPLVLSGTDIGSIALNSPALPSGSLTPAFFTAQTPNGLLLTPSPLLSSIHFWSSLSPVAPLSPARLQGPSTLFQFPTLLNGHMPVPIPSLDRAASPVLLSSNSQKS
# Outline: as §1
# FEV = target: T7, FEV (Homo sapiens, UniProt Q99581 1-238); conditions: protein: recombinant; tags: N-terminal GST; dsDNA, one strand shown
# T7 sequence: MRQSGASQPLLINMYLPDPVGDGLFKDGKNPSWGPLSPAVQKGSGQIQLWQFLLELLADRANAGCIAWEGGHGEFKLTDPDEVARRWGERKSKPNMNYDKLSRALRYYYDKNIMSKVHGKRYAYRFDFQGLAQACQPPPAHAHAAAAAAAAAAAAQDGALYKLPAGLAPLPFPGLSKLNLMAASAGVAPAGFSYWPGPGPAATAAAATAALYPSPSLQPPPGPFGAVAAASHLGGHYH
# Outline: as §1
# ETV5 = ETV5 (Homo sapiens, UniProt P41161 1-510); conditions: protein: recombinant; tags: N-terminal GST; dsDNA, one strand shown
# Outline: as §1
# HSF1 = HSF1 (Homo sapiens, UniProt Q00613 1-529); conditions: protein: recombinant; tags: N-terminal GST; chain copies: 3; dsDNA, one strand shown
# Outline: as §1
# SPIC = target: T8, SPIC (Homo sapiens, UniProt Q8N5J4 1-248); conditions: protein: recombinant; tags: N-terminal GST; dsDNA, one strand shown
# T8 sequence: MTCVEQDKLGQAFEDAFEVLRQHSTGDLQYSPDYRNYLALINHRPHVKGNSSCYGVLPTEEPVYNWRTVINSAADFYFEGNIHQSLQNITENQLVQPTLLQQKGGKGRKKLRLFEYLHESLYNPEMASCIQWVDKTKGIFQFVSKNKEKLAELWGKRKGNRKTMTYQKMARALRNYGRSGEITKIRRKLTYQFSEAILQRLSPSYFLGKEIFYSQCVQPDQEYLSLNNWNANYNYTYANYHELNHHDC
# Outline: as §1
# ELF4 = ELF4 (Homo sapiens, UniProt Q99607 1-663); conditions: protein: recombinant; tags: N-terminal GST; dsDNA, one strand shown
# Outline: as §1
# ELK4 = target: T9, ELK4 (Homo sapiens, UniProt P28324-2 1-405); conditions: protein: recombinant; tags: N-terminal GST; dsDNA, one strand shown
# T9 sequence: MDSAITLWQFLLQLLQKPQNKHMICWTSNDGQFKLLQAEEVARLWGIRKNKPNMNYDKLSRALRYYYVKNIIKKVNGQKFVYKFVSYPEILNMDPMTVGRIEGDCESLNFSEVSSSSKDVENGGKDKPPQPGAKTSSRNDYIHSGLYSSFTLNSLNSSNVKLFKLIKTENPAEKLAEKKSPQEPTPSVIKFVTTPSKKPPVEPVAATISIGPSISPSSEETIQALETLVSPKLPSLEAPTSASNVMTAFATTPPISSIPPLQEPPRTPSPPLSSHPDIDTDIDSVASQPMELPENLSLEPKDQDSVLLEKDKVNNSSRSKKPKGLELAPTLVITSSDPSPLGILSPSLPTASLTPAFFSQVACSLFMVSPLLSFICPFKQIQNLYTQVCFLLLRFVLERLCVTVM
# Outline: as §1
# ETV2 = target: T10, ETV2 (Homo sapiens, UniProt O00321 1-342); conditions: protein: recombinant; tags: N-terminal GST; dsDNA, one strand shown
# T10 sequence: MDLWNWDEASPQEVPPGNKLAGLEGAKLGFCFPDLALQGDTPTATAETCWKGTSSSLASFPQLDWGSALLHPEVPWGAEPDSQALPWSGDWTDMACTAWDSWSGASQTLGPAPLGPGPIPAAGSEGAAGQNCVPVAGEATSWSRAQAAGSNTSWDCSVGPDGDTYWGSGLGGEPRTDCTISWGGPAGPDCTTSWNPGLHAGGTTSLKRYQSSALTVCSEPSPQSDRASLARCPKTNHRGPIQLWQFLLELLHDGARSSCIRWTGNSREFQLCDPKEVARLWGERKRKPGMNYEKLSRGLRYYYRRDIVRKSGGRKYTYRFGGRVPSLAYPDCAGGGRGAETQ
# Outline: as §1
# ELF3 = target: T11, ELF3 (Homo sapiens, UniProt P78545 1-371); conditions: protein: recombinant; tags: N-terminal GST; dsDNA, one strand shown
# T11 sequence: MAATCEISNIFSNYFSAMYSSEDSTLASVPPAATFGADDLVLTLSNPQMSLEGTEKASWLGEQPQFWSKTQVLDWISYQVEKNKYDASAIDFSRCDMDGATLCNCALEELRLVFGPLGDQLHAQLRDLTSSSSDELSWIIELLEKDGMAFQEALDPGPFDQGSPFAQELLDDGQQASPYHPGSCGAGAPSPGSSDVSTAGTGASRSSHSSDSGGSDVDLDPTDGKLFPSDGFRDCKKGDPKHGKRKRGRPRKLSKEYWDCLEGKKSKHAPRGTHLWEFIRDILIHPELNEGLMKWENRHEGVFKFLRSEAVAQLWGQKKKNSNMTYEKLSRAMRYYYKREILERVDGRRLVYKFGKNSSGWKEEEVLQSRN
# Outline: as §1
# CRX = CRX (Homo sapiens, UniProt O43186 1-299); conditions: protein: recombinant; tags: N-terminal GST; dsDNA, one strand shown
# Outline: as §1
# ETV1 = ETV1 (Homo sapiens, UniProt P50549 1-477); conditions: protein: recombinant; tags: N-terminal GST; dsDNA, one strand shown
# Outline: as §1
# Sequence of SPIB (Q01892 whole entry): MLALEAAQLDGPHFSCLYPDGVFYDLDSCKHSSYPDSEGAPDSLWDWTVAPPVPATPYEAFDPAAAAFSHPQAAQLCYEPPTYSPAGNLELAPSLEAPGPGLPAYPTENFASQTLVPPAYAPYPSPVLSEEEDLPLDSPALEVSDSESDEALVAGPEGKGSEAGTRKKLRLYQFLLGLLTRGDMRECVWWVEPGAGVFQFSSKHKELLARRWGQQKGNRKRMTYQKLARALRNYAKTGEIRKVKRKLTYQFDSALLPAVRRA
# Sequence of ETV1 (P50549 whole entry): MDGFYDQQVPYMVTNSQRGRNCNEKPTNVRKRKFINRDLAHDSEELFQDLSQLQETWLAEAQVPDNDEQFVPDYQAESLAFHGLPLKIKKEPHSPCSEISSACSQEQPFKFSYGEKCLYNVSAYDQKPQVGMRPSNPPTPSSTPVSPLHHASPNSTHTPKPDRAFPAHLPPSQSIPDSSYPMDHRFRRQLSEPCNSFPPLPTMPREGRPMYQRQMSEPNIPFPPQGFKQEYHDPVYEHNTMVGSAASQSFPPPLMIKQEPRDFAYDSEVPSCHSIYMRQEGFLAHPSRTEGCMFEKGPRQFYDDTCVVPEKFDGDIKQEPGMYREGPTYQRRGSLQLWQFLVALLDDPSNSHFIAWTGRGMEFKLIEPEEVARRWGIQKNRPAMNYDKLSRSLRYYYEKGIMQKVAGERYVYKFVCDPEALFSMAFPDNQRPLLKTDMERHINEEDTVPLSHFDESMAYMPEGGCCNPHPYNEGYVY
# Sequence of CRX (O43186 whole entry): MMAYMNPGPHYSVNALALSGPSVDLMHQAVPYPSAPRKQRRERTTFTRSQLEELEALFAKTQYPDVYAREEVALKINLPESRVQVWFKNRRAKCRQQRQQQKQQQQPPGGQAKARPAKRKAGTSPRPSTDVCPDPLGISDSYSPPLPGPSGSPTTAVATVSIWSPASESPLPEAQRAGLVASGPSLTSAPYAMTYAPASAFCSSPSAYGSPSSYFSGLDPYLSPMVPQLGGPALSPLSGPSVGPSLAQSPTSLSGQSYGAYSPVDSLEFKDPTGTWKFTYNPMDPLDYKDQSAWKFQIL
# Sequence of ELF1 (P32519 whole entry): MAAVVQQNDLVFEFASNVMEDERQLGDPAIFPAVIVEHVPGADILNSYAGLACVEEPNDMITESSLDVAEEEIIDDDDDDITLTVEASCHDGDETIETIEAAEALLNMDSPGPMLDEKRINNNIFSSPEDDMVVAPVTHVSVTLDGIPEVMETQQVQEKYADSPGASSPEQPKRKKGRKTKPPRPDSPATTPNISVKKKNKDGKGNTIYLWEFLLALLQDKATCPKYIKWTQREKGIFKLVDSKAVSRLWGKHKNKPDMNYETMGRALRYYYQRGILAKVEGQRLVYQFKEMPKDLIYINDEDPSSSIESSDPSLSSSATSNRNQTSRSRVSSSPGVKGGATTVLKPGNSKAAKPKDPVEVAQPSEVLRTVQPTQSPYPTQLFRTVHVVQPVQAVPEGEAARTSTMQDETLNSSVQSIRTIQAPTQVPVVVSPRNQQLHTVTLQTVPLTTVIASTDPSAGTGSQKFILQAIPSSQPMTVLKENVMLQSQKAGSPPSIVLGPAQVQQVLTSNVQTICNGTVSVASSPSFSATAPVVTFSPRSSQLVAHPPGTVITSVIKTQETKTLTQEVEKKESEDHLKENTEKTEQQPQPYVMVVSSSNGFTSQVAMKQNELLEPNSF
# Sequence of ETV5 (P41161 whole entry): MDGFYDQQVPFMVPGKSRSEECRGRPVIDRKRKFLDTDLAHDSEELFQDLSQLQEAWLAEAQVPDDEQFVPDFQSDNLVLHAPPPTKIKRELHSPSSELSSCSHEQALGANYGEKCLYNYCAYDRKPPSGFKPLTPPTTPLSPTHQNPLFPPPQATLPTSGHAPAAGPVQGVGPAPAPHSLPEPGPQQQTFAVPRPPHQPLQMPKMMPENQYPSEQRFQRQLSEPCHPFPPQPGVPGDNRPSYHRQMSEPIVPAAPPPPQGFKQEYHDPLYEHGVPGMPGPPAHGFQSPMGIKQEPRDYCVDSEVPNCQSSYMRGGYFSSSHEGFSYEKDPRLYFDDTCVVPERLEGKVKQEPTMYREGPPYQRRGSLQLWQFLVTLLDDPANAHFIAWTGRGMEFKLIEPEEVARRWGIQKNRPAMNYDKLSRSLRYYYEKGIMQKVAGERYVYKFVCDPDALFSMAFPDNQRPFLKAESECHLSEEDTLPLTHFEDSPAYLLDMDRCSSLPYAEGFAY
# Sequence of HSF1 (Q00613 whole entry): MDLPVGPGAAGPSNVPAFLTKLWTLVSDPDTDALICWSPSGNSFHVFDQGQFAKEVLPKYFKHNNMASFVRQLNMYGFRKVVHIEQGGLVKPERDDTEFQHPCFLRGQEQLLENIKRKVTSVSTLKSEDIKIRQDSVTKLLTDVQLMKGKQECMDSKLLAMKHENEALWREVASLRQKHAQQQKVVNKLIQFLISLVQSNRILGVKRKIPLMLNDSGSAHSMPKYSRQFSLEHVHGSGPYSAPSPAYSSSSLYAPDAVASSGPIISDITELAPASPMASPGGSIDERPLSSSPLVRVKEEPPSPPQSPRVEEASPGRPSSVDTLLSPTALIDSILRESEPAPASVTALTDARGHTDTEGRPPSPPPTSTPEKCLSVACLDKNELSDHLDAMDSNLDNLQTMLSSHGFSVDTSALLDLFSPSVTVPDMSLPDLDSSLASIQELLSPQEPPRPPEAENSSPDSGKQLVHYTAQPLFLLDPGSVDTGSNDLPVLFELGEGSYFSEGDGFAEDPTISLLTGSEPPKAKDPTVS
# Sequence of ELF4 (Q99607 whole entry): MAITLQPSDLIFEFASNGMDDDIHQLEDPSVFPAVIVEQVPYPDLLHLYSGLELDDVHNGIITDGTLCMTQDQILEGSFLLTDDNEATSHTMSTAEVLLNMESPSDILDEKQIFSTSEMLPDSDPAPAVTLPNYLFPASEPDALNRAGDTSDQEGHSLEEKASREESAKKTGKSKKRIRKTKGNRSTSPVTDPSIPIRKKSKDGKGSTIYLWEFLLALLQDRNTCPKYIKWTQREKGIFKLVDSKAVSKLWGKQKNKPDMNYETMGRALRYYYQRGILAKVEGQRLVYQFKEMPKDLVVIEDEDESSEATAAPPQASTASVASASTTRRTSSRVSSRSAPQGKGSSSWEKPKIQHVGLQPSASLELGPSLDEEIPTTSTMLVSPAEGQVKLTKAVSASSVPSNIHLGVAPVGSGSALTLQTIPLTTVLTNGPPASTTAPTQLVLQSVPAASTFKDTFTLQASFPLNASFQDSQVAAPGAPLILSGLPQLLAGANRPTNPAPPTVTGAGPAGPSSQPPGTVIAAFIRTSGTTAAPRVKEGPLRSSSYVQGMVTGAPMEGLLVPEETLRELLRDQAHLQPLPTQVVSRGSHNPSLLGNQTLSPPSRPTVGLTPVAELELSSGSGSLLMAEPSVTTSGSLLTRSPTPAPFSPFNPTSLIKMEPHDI
sequence,measurement,setting,value
TTCCTA,binding signal,FLI1,"1.82 fold enrichment (6-mer frequency, TF over GST control)"
same,binding signal,ELK1,"1.72 fold enrichment (6-mer frequency, TF over GST control)"
same,binding signal,GABPA,"1.55 fold enrichment (6-mer frequency, TF over GST control)"
same,binding signal,ERG,"1.78 fold enrichment (6-mer frequency, TF over GST control)"
same,binding signal,ELF1,"1.63 fold enrichment (6-mer frequency, TF over GST control)"
same,binding signal,EHF,"1.59 fold enrichment (6-mer frequency, TF over GST control)"
same,binding signal,SPI1,"1.7 fold enrichment (6-mer frequency, TF over GST control)"
same,binding signal,SPIB,"1.93 fold enrichment (6-mer frequency, TF over GST control)"
same,binding signal,ELK3,"1.74 fold enrichment (6-mer frequency, TF over GST control)"
same,binding signal,FEV,"1.62 fold enrichment (6-mer frequency, TF over GST control)"
same,binding signal,ETV5,"1.79 fold enrichment (6-mer frequency, TF over GST control)"
same,binding signal,HSF1,"1.59 fold enrichment (6-mer frequency, TF over GST control)"
same,binding signal,SPIC,"1.67 fold enrichment (6-mer frequency, TF over GST control)"
same,binding signal,ELF4,"1.57 fold enrichment (6-mer frequency, TF over GST control)"
same,binding signal,ELK4,"1.52 fold enrichment (6-mer frequency, TF over GST control)"
same,binding signal,ETV2,"1.77 fold enrichment (6-mer frequency, TF over GST control)"
same,binding signal,ELF3,"1.84 fold enrichment (6-mer frequency, TF over GST control)"
same,binding signal,CRX,"1.47 fold enrichment (6-mer frequency, TF over GST control)"
same,binding signal,ETV1,"1.72 fold enrichment (6-mer frequency, TF over GST control)"
